Screening data: PubChem, Sanford-Burnham Center for Chemical Genomics
The list is not random: actives were taken first. Their share in the collection is about 2.1%.
NRP1-CendR mod – modulators of CendR peptide binding to NRP-1, primary screen, biochemical, fluorescence polarization, uHTS; inhibition, % at 25 µM; FAM-RPARPAR peptide binding to NRP-1; AID 602438, 2012; Neuropilin-1 (Homo sapiens), O14786; 360,000 tested, 0.85% active;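 active = inhibition or corrected inhibition above about 18%, plus a signal ratio from 0.5 to 1.5, limit read from the data, passing the limit was not always enough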
MLLE-PAM2 inh – inhibitors of PABP1 MLLE–PAM2 peptide binding, primary screen, biochemical, fluorescence polarization, FITC-PAM2, GST-MLLE; inhibition, % at 20 µM; 360,000 tested, 0.36% active; AID 588489, 2011; in the data active = inhibition above about 35%, passing the limit was not always enough;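 note: plate controls were DMSO wells with GST-MLLE for no effect and wells lacking GST-MLLE protein for full effect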
PABP polyA inh – PABP poly(A) RNA binding inhibitors, primary screen, biochemical, fluorescence polarization, uHTS; AID 2014, 2009; 290,000 tested, 1% active; Polyadenylate-binding protein 1 (Homo sapiens), P11940; inhibition, % at 35 µM;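 note: calls also rest on retests at 20 µM and on dose response follow-up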
eIF4H inh – human eIF4H binding inhibitors, primary screen, translation initiation inhibitor project, biochemical, uHTS, fluorescence polarization. AID 2012, 2009. Eukaryotic translation initiation factor 4H (Homo sapiens), Q15056. inhibition, % at 35 µM. eIF4H fluorescence polarization binding assay. 290,000 tested, 0.94% active;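 note: calls also rest on retests at 20 µM and on dose response follow-up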
Starred values were filed as active, the others as inactive; i = inactive; ? = inconclusive; nt = no result given. Unless noted, the rule behind the calls is not given here.

SMILES	NRP1-CendR mod	MLLE-PAM2 inh	PABP polyA inh	eIF4H inh
CCC(C)NC(=O)[C@H]1N2C(=O)c3c(ccc(OC)c3OC)C2SC1(C)C (stereo partly specified)	-0.2	42.7*	6.6	6.2
Cc1cccc2cc(=O)[nH]c(C)c12	-6.7	-85.6	55.1*	0.2
CCN(CC)c1ccc2cc(C#N)c(=O)oc2c1	24.9*	-26.3	?	?
Cn1c(Cn2c(=O)sc3ccccc32)nnc1SCC(=O)N1CCN(c2ccccc2)CC1	27.0*	-7.7	-3.8	12.1
CCCn1c(N)c(N(CCOC)C(=O)c2cc(-c3ccco3)nc3ccccc23)c(=O)[nH]c1=O	12.2	18.0	23.2	58.8*
NS(=O)(=O)c1ccc(N/N=C/c2ccc(O)cc2O)c([N+](=O)[O-])c1	15.9	14.0	2.8	11.8
O=C1c2cc(CO)cc(O)c2C(=O)c2c(O[C@@H]3OC(CO)[C@@H](O)[C@@H](O)[C@@H]3O)cccc21 (stereo partly specified)	-4.8	-1.1	nt	nt
Cc1nn(Cc2ccccc2)c(C)c1CNC(=O)CN=C1NS(=O)(=O)c2ccccc21	-0.4	8.3	nt	nt
Cc1ccccc1NC(=O)NNC(=O)COc1ccc2ccccc2c1	12.4	5.1	2.6	5.4
CC1CCCN(C(=O)CSc2nnc(-c3ccc(S(=O)(=O)N4CCOCC4)cc3)n2C)C1 (stereo unspecified)	0.6	-8.1	-7.8	2.5
O=C(NCc1ccccc1)c1nc[nH]c1C(=O)N1CCN(c2ccccc2)CC1	30.1*	-4.8	nt	nt
Cc1ccc(C)c(C(=O)NC(C)CCc2ccccc2)c1 (stereo unspecified)	4.8	1.6	-1.2	-5.3
COC(=O)CCC(=O)N(CCN(Cc1ccccc1)C(=O)CCC(=O)OC)Cc1ccccc1	0.0	-4.9	nt	nt
O=C(Nc1nc(-c2cccs2)cs1)c1ccco1	-8.3	13.8	-12.6	0.5
Cc1cc(N2CCOCC2)nc(N2CCOCC2)n1	14.6	-1.4	3.2	-2.0
O=C(CN1CCN(Cc2ccccc2)CC1)N/N=C\C=C/c1ccco1	3.9	-8.8	2.5*	?
O=C(NCc1ccco1)c1sc(=S)n2c1[nH]c(=O)c1ccccc12	-32.6	44.6*	23.4	5.0
O=c1[nH]nc(CNc2ccc(C(F)(F)F)cc2)c2ccccc12	2.3	0.3	-0.4	-9.4
CCN(C[C@H]1N[C@@](CC)(C(=O)OC)[C@H]2C(=O)N(C)C(=O)[C@@H]12)S(=O)(=O)c1ccc(OC)cc1	27.5*	11.7	nt	nt
CCCCOc1ccc(C(=O)N/C(=C/C=C/c2ccccc2)C(=O)O)cc1	21.4*	-3.5	-5.0	-3.8
COc1ccc(CCNC(=O)c2cc(-c3ccco3)nc3ccccc23)cc1	nt	nt	47.5*	74.9*
Cc1ccc(NS(=O)(=O)Cc2ccccc2)nc1	25.8*	0.7	6.7	-1.2
CN(Cc1ccc(C(C)(C)C)cc1)C(=O)c1ccc2c(=O)n3c(nc2c1)CCC3	-0.3	11.3	nt	nt
O=C(CC(=O)c1ccccc1)c1ccccc1	3.3	8.6	nt	nt
Cc1nnc(NC(=O)CSc2cn(CCNC(=O)c3ccccc3)c3ccccc23)s1	-1.3	20.1	2.7	?
SMILES	NRP1-CendR mod	MLLE-PAM2 inh	PABP polyA inh	eIF4H inh
O=c1c2ccccc2nnn1CSc1nnc(COc2ccc(Cl)cc2)n1Cc1ccco1	2.7	-4.6	-6.3	6.6
CCc1cc(=O)n2[nH]c(-c3ccccc3)c(-c3ccccc3)c2n1	-8.8	1.2	-4.7	8.6
Cn1cnnc1SCC(=O)Nc1sc2c(c1C(N)=O)CCC2	-74.7	2.7	50.0*	76.1*
O=C(CSc1nc2cc(Cl)ccc2s1)c1cc2ccccc2o1	-4.1	-16.7	80.6*	45.1*
CCC(SCC(=O)OC)C(=O)Nc1nnc(C(C)C)s1 (stereo unspecified)	-3.4	39.4*	3.3	-3.1
CC(C)NC(=O)C1(C)CCN1C/C=C/c1ccccc1 (stereo unspecified)	-15.4	2.0	nt	nt
O=C1C=C(N(CCO)Cc2ccccc2)c2ccccc2C1=O	6.3	6.9	-3.9	-0.2
Cc1ccc(C(=O)Nc2ccc(N3CCOCC3)nc2)cc1	-1.3	13.5	18.6	14.4
COn1c2c(c3c4no[n+]([O-])c4ccc31)CCCC2	4.3	0.2	-3.2	2.8
O=S1(=O)CCOC[C@H](Cc2ccccc2)N1Cc1ccc(Cl)cc1	29.2*	-4.4	nt	nt
CN(Cc1ccccc1)C(=O)c1[nH]cnc1C(=O)NCc1ccc(CNC(=O)OC(C)(C)C)cc1	30.1*	7.2	nt	nt
CCOC(=O)C1=CCN(S(=O)(=O)c2ccc(C)cc2)C1c1ccc(C)cc1 (stereo unspecified)	-4.4	9.9	nt	nt
